aSyn UTR act: Activators via SNCA 5'UTR binding, MLPCN. alpha-synuclein 5'UTR reporter, activators screen. activity score, % (tested at 7.5 µM), hits read low. 7.1% of 300,000 active; in the data active = activity score below about -60%
Starred values were filed as active, the others as inactive. A selection follows.

SMILES	aSyn UTR act
CCCC(C(=O)Nc1ccc2c(C)cc(=O)oc2c1)c1ccccc1 (stereo not drawn)	-65.8*
C/C(=N\NC(=O)COc1ccccc1-c1ccccc1)c1ccccn1	114.0
C=CCN1C(=O)C(=O)N(Cc2nc3ccccc3s2)C1=O	-117.6*
COc1ccc2c(c1)O[C@@H](c1cccc(C(F)(F)F)c1)[C@H](O)C2=O	62.4
c1coc(-c2nnc(NC3=NCCC3)o2)c1	-70.4*
Nn1c(SCC(=O)Nc2ccc(F)cc2F)nnc1C1CCCCC1	-64.0*
Cc1nc(-c2ccc(C(=O)Nc3ccc(F)cc3)cc2)cs1	-108.6*
Cc1cc(/C=C(\C#N)C(=O)NCc2ccco2)c(C)[nH]1	-64.2*
Cc1[nH]c2ccccc2c1C(=O)/C=C/c1ccccc1	-98.2*
CCc1ccc(C(=O)Nc2cc(C)on2)o1	-112.1*
CCCCc1ccc(-c2ccc(C)cc2O)nc1	84.4
COc1ccc2oc(=N)c(C(=O)Nc3ccc(C)cc3)cc2c1	-101.4*
CC(=O)Nc1cccc(NC(=O)CSc2ncc(-c3ccccc3)[nH]2)c1	-80.1*
O=C(NCCc1ccccc1)c1ccc2c(c1)OCO2	90.9
COc1ccc(CN2C(=O)CS/C2=N/N=C/c2ccccc2)cc1	-64.0*
Cc1nnc2sc(-c3ccc(N(C)C)cc3)nn2c1=O	-76.3*
COc1ccc(/C=N/Nc2ncnc3sc(C)c(C)c23)cc1	-114.1*
COc1ccc2cc(-c3ccccc3)c(=O)oc2c1	-71.7*
N=c1oc2ccccc2cc1-c1nc2ccccc2c(=O)[nH]1	-165.4*
Cc1csc2nc(NC(=O)c3ccccc3)sc(=O)c12	-96.7*
Cc1ccc(C)c(Cn2c(O)c(N=NC(=S)Nc3ccccc3F)c3ccccc32)c1	71.8
CCC(C)[C@H](NC(=O)N1CC(=O)Nc2ccccc21)C(=O)Nc1ccccc1C (stereo partly drawn)	-94.9*
Cc1nc(-c2cccc(N)c2)cs1	-63.2*
O=C(/C=C/c1ccc(Cl)cc1Cl)NC(=S)Nc1ccccn1	-223.9*
COC(=O)c1sc(NC(=S)NC(=O)c2cccc(C)c2)nc1C	-143.8*
SMILES	aSyn UTR act
COc1ccc(NC(=O)c2cccc(Oc3ccccc3)c2)cn1	-108.5*
Cc1cccc(NC(=O)c2cnn3ccccc23)c1C	-84.6*
O=C(Nc1ncccc1O)c1ccc2c(c1)OCCO2	-222.2*
Cn1cccc1/C=C1\SC(=O)N(c2ccccc2)C1=O	-115.3*
CCc1nnc(NC(=O)c2nc(S(=O)(=O)Cc3cccc(C)c3)ncc2Cl)s1	-114.5*
COc1ccccc1NC(=O)Cn1nnc(C(=O)NCc2cccs2)c1N	85.5
N#C/C(C(=O)Oc1ccccc1)=C1\C=CC=CN1	-79.9*
O=C(/C(N=Nc1cccc(C(F)(F)F)c1)=C(/O)c1cccs1)C(F)(F)F	-62.3*
O=C(Nc1ccc2oc(-c3ccc4ccccc4c3)nc2c1)c1ccc2c(c1)OCCO2	-113.0*
CC(C)(C)c1ccc(OC(=O)N2CCOCC2)cc1	-110.7*
CCCc1nnc(NC(=O)c2ccc([N+](=O)[O-])cc2)s1	-67.4*
CCOc1ccccc1NC(=O)Nc1ccc(Cl)cc1	-78.2*
Cc1ccn2cc(-c3cccc(NC(=O)C(C)C)c3)nc2c1	-107.1*
O=C(N=C1c2ccccc2CN1c1ccc(F)cc1)c1ccc(Cl)nc1	-94.2*
Cc1nn(CC(=O)c2ccccc2Cl)c(C)c1[N+](=O)[O-]	-176.9*
CCOC(=O)c1c(C)[nH]c(C(=O)COC(=O)C2(C)CC2(Cl)Cl)c1C (stereo not drawn)	-170.9*
CCN(CC)Cc1ccc(NC(=O)c2sc3cc(Cl)ccc3c2Cl)cc1	104.4
COc1cc(NC(=O)C/C(C)=N/NC(=O)c2ccccn2)c(OC)cc1Cl	-80.3*
Cc1cc(C)nc(SC2=CS(=O)(=O)c3ccccc32)n1	-120.0*
COc1ccc2[nH]c3c(NCCC4=CCCCC4)ncnc3c2c1	-194.8*
Cc1ccc(NC(=S)c2ccccc2)cc1	-151.5*
Cc1nn(-c2ccc(N3CCCCC3)nn2)c(C)c1CCC(=O)Nc1ccc(F)c(F)c1	-65.6*
O=C(NC(=S)Nc1ccc2c(c1)OCCO2)c1cccc2ccccc12	-82.4*
O=C(CN1C(=O)CCC1=O)Nc1nc(-c2ccc(Cl)s2)cs1	-63.9*
Cc1cc(C(=O)CSc2nc3ccccc3o2)c(C)n1C1CC1	-164.5*
SMILES	aSyn UTR act
CCc1nnc(NC(=O)c2ccc(-c3ccccc3F)o2)s1	-65.0*
Cc1cc(OCc2cc(C(=O)NC(C)c3c(C)nn(C)c3C)no2)cc(C)c1Cl (stereo not drawn)	-114.4*
Cc1ccc2nc(-c3ccc(NC(=O)C(C)Sc4nncs4)cc3)sc2c1 (stereo not drawn)	61.2
C#CCn1cccc(C(=O)Nc2ccc(OC)cc2)c1=O	-63.5*
COC(=O)c1ccc(NC(=O)c2cccc(C)c2)cc1	-64.8*
COc1ccc2c(c1)C(=O)CC(c1ccc3c(c1)OCCO3)O2 (stereo not drawn)	-271.9*
Cc1ccc(-c2nc(-c3ccccn3)no2)cc1	99.3
COc1n[nH]c(C(=O)Nc2nc3ccccc3s2)c1[N+](=O)[O-]	-78.9*
Nc1nnc(C(=O)c2ccccc2N)s1	-123.1*
CCSc1nc2ccccc2n1C(=O)/C=C/c1ccc(OC)c(OC)c1	-168.0*
CCOc1ccc2c(c1)C(C)=CC(C)(C)N2S(=O)(=O)c1ccc(C)cc1	103.2
O=C(NCC1CC1)c1ccc2c3n(nc2c1)-c1ccc(Cl)cc1CO3	-166.0*
O=C(CSc1nccn1-c1ncc(C(F)(F)F)cc1Cl)c1ccc(Br)cc1	-194.6*
COc1cccc(COc2ccc3ccc(=O)oc3c2)c1	-139.3*
Cc1ccccc1NCC(=O)N/N=C/C(Br)=C/c1ccccc1	-66.1*
Cn1c(/C=C/c2ccc([N+](=O)[O-])o2)nc2ccccc2c1=O	97.9
COc1ccc(C(=O)Cc2cc3cccc(OC)c3oc2=O)cc1	-78.9*
COc1ccc(NC(=O)c2ccc([N+](=O)[O-])o2)cc1	-319.6*
O=C1C(C=NCc2ccco2)=C(O)c2ccccc21	-141.4*
COc1ccc2nc(NC(=O)c3ccc4ncsc4c3)sc2c1	-133.7*
CCOc1ccc(NC2=C(Cl)C(=O)N(C3CCCCC3)C2=O)cc1	-102.2*
O=C(O)c1ccc(/C=N/Nc2ncc(Cl)cc2Cl)cc1	-71.8*
CCOc1ccc2nc(NC(=O)NC3CCCCC3)sc2c1	-71.8*
COc1ccc(NC(=O)c2ccc(C)cc2)c(OC)c1	-188.8*
CCOC(=O)C(CC)/C(C)=N\NC(=O)c1ccccc1O (stereo not drawn)	93.5
SMILES	aSyn UTR act
O=C(Nc1nc2ccccc2[nH]1)C1CCN(S(=O)(=O)c2cccs2)CC1	-69.5*
COc1ccc(NC(=O)C/C(C)=N/NC(=O)c2cccs2)c([N+](=O)[O-])c1	-111.0*
C/C(=N\Nc1nc2c(s1)CCCC2)c1ccc(Cl)cc1	-100.0*
COc1ccccc1-c1noc(-c2ccco2)n1	-129.0*
CC(Cc1cccs1)NC(=O)Nc1cccc(Cl)c1 (stereo not drawn)	-62.5*
O=C(c1ccccc1)c1coc2ccc(O)c(Cl)c12	-95.6*
CN=C(Nc1ccc(Cl)cc1)c1ccc(C(F)(F)F)cc1	-91.7*
NC(=O)CSc1nc2cccnc2n1-c1ccc(F)cc1	51.9
Cc1cc(/C=C(\C#N)C(=O)Nc2ccccc2F)c(C)[nH]1	-128.8*

Screening data deposited in PubChem BioAssay by Broad Institute.
